Measured values reported in PubChem BioAssay (NCATS).
Inconclusive results are not listed. Activity calls are given as the source filed them. Unless noted, calls follow the shape of the dose curve; as a rule, active = well fitted curve in the direction sought with a large enough effect; inconclusive = small, poorly fitted or top-dose-only effect, or another doubt; inactive = no such curve, though single readings can be large; an effect the other way counts as inactive or inconclusive.

Legend:
[1] = Cell Viability - BJ (AID 421; calls by dose curve;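 also: potency is read from the fitted curve at half-maximal effect; cells exposed to compound for 40 hours at 37 °C before readout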); conditions: BJ fibroblast viability, qHTS
How it was run: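 Normal human BJ foreskin fibroblasts, 1500/well in complete medium, treated 40 hr at 37 °C. Cellular ATP by CellTiter-Glo luminescence; normalized to DMSO and 100 uM tamoxifen, AC50 from Hill fit.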

[2] = Cell Viability - Hek293 (AID 427;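 active = compounds whose dose-response curve shows a full or clear partial loss of cell viability, called from curve shape rather than a numeric limit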;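 also: potency is read from the fitted curve at half-maximal effect; cells exposed to compound for 40 hours at 37 °C before reading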); conditions: qHTS
How it was run: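 HEK293 cells in complete medium were exposed to compound for 40 hr at 37 °C, then cellular ATP was read by CellTiter-Glo luminescence. Data were normalized to DMSO (basal) and 100 uM tamoxifen (100% inhibition), and AC50 came from Hill fits.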

[3] = Cell Viability - HepG2 (AID 433; calls by dose curve;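 also: potency is read from the fitted curve at half-maximal effect; potency for ATP loss meaning cytotoxicity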); conditions: qHTS
How it was run: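 Cytotoxicity is scored as loss of intracellular ATP in HepG2 cells exposed to compounds for 40 h. Concentration-response curves, normalized to DMSO and 100 uM tamoxifen, give AC50 values.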

[4] = Cell Viability - MRC5 (AID 434; calls by dose curve;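 also: potency is read from the fitted curve at half-maximal effect; potency reflects cytotoxicity seen as loss of intracellular ATP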); conditions: MRC5 lung fibroblast viability, qHTS
How it was run: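 MRC5 normal human lung fibroblasts, 1500 cells/well, exposed to compound for 40 hr at 37 C. Cellular ATP was read by CellTiter-Glo luminescence; data normalized to DMSO and 100 uM tamoxifen, with AC50 from Hill fits.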

[5] = Cell Viability - SK-N-SH (AID 435; calls by dose curve;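 also: potency is read from the fitted curve at half-maximal effect; compound exposure lasted 40 h at 37 °C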); conditions: SK-N-SH neuroblastoma cell viability qHTS
How it was run: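 Cells seeded at 1500 per well and incubated 5 hr at 37 °C. Compound added, then 40 hr at 37 °C. CellTiter-Glo added, 20 min at room temperature, luminescence read.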

[6] = biological target: Mitogen-activated protein kinase 10 (Mus musculus) (UniProt Q61831); experiment: JNK3 AlphaScreen Assay (AID 530; active = well fitted curve in either direction with a large enough effect, not every such curve was filed as active;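 also: kinase came from lysate of stimulated human HepG2 cells; signal reports phosphorylation of biotinylated GST-cJun 1-79 at Ser73 with 10 µM ATP; % is scaled to controls: 0 for no effect and ±100 for the full control effect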); conditions: JNK3 lysate, c-Jun phosphorylation; series mostly up to 57.1 µM
How it was run: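 Pre-activated (IL-1β/TNFα) JNK3 in HepG2 lysates phosphorylates biotin-GST-cJun(1-79), 10 uM ATP; anti-phospho-cJun(Ser73) AlphaScreen read at room temperature, pH 7.6 Tris buffer. Compounds pre-incubated 15 min as titrations.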

[7] = Cell Viability - N2a (AID 540); conditions: N2a mouse neuroblastoma cell viability; activity change, negative = cytotoxicity: at 92.2 µM (top of the series);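 also: plate controls were DMSO alone for no effect and tamoxifen control for full effect; nearly all actives have a fitted effect of over 45% in size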
How it was run: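 Luminescent ATP signal (CellTiter-Glo, 20 min at room temperature) served as the viability read-out after N2a cells were treated with compounds for 40 hours at 37 °C. Concentration-response data were fitted to the Hill equation for AC50.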

[8] = Cell Viability - NIH 3T3 (AID 541); conditions: NIH 3T3 cell viability, qHTS; activity change, negative = cytotoxicity: at 92.2 µM (top of the series);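 also: plate controls were DMSO alone for no effect and tamoxifen positive control for full effect; nearly all actives have a fitted effect of over 25% in size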
How it was run: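 Luminescent ATP signal (CellTiter-Glo) served as the viability read-out after NIH 3T3 cells were exposed to compounds over a concentration range for 40 hr at 37 °C. Hill-equation modelling of concentration-response data gave AC50.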

[9] = Cell Viability - HUV-EC-C (AID 542); conditions: HUV-EC-C endothelial cell viability, qHTS; series mostly up to 92.2 µM; also: % is scaled to controls: 0 for no effect and ±100 for the full control effect; nearly all actives have a fitted effect of over 35% in size
How it was run: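 qHTS cytotoxicity: HUV-EC-C, 1000 cells/well, 5 hr settle, compound 40 hr 37 °C, CellTiter-Glo, luminescence. AC50 via Hill equation.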

[10] = Cell Viability - H-4-II-E (AID 543); conditions: H-4-II-E rat hepatoma viability; series mostly up to 92.2 µM; also: % is scaled to controls: 0 for no effect and ±100 for the full control effect; nearly all actives have a fitted effect of over 35% in size
How it was run: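 Luminescent ATP signal (CellTiter-Glo) served as the viability read-out, with cytotoxicity seen as a concentration-dependent ATP drop. Cells were treated for 40 hours in complete medium. AC50 values derive from Hill-equation modelling.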

[11] = Cell Viability - SH-SY5Y (AID 544); conditions: SH-SY5Y neuroblastoma cell viability; viability change, negative = cytotoxic: at 92.2 µM (top of the series); also: nearly all actives have a fitted effect of over 55% in size
How it was run: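 Luminescent ATP read-out (CellTiter-Glo) measures loss of viable SH-SY5Y neuroblastoma cells after 40 hr compound exposure at 37 °C. AC50 values derive from standard Hill modelling of qHTS concentration-response data.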

[12] = Cell Viability - Renal Proximal Tubule (AID 545); conditions: renal proximal tubule cells viability, primary cells of rat origin; series mostly up to 91.7 µM; also: nearly all actives have a fitted effect of over 40% in size
How it was run: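 Cytotoxicity is scored as a concentration-dependent drop in cellular ATP in primary rat renal proximal tubule cells exposed for 40 hr. AC50 derives from Hill modelling.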

[13] = Cell Viability - Mesenchymal (AID 546); conditions: mesenchymal cells viability, qHTS; series mostly up to 91.7 µM;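 also: cells exposed to compound for 40 hours before reading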
How it was run: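 Human kidney mesenchymal cells from normal renal glomeruli, 1000 cells/well, rested 5 hr at 37 °C, then treated 40 hr at 37 °C in complete medium. Cellular ATP read by CellTiter-Glo luminescence; AC50 from Hill-equation fits.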

[14] = Cellular Toxicity (caspase-3) HepG2 (AID 654); conditions: HepG2 caspase-3 activation, luminescence; series mostly up to 92.2 µM;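 also: cells exposed to compound for 16 hours before reading; 0% = DMSO alone and 100% = caspase signal from 100 µM tamoxifen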
How it was run: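 Cells plated 5 hr at 37 °C, compound added, incubated 16 hr at 37 °C. Caspase-Glo 3/7 reagent followed, 20 min at room temperature, then luminescence read. Activation scored as signal increase; AC50 from Hill fit.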

[15] = Cellular Toxicity (caspase-3) Jurkat (AID 655); conditions: Jurkat caspase-3 activation, luminescence; caspase-3 activation: at 92.2 µM (top of the series), DMSO = 0%, tamoxifen = 100%;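 also: cells exposed to compound for 16 h at 37 °C before reading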
How it was run: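 Caspase 3/7 activation is scored as increased luminescence in Jurkat cells cultured with compound for 16 hours in complete medium. AC50 values come from Hill fits of qHTS concentration-response data normalized to DMSO and 100 uM tamoxifen controls.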

[16] = Cellular Toxicity (caspase-3) HUV-EC-C (AID 656); conditions: HUV-EC-C cells, caspase-3 activation (apoptosis), vehicle = 0, 100 µM tamoxifen = 100%; series mostly up to 92.2 µM;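 also: cells exposed to compound for 16 h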
How it was run: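 Read-out: luminescence proportional to caspase 3/7 activity, measured 20 min after adding Caspase-Glo 3/7 reagent. Cells (HUV-EC-C) had received compound for 16 hr at 37°C. Increases relative to DMSO and 100 uM tamoxifen gave concentration-response AC50 values.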

[17] = Cellular Toxicity (caspase-3) SHSY5Y (AID 657); conditions: SH-SY5Y caspase-3 activation, DMSO zero, 10 µM staurosporine = 100%; series mostly up to 91.7 µM;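 also: cells exposed to compound for 16 hours at 37 °C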
How it was run: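 Cells plated and incubated 5 h at 37 °C, dosed over a concentration range, incubated 16 h, then given Caspase-Glo 3/7 reagent for 1 h at room temperature before luminescence reading. Staurosporine (10 uM) defined full stimulation.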

[18] = Cellular Toxicity (caspase-3) BJ (AID 658); conditions: BJ fibroblasts, luminescence, normalized: DMSO 0%, staurosporine 100%; series mostly up to 91.7 µM
How it was run: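 BJ human foreskin fibroblasts, 1000 cells/well, treated 16 hours at 37 °C in complete medium; caspase 3/7 activity by Caspase-Glo luminescence after 1 hr at room temperature. Normalized to DMSO and 10 uM staurosporine; AC50 from Hill fits.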

[19] = Cellular Toxicity (caspase-3) MRC-5 (AID 659); conditions: MRC-5 cells, luminescence, normalized: DMSO 0%, 10 µM staurosporine 100%; series mostly up to 91.7 µM;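 also: cells exposed to compound for 16 h at 37 °C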
How it was run: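 MRC-5 human normal lung fibroblasts, 1500 cells/well, treated 16 h at 37 °C in complete medium. Caspase 3/7 measured by Caspase-Glo luminescence after 1 h at room temperature. Normalized to DMSO and 10 uM staurosporine; AC50 from Hill fit.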

Cc1c(N)cccc1[N+](=O)[O-]
inactive: Potency [1] > 92 µM | Potency [2] > 92 µM | Potency [3] > 92 µM | Potency [4] > 92 µM | Potency [5] > 92 µM | outcome [6] | activity change, negative = cytotoxicity [7] 3.87% | Potency [8] | Potency [9] | Potency [10] | Potency [11] | Potency [12] | Potency [13] | Potency [14] | caspase-3 activation [15] 2.77% | outcome [16] | outcome [17] | outcome [18] | outcome [19]

Cc1ccc(C)c([N+](=O)[O-])c1
inactive: Potency [1] > 92 µM | Potency [2] > 92 µM | Potency [3] > 92 µM | Potency [4] > 92 µM | Potency [5] > 92 µM | outcome [6] | activity change, negative = cytotoxicity [7] 2.29% | Potency [8] | Potency [9] | Potency [10] | Potency [11] | Potency [12] | Potency [13] | Potency [14] | caspase-3 activation [15] 1.04% | outcome [16] | outcome [17] | outcome [18] | outcome [19]

BrC/C=C/CBr
inactive: Potency [1] > 92 µM | Potency [2] > 92 µM | Potency [3] > 92 µM | Potency [4] > 92 µM | Potency [5] > 92 µM | outcome [6] | activity change, negative = cytotoxicity [7] 6.2% | Potency [8] | Potency [9] | Potency [10] | Potency [11] | Potency [12] | Potency [13] | Potency [14] | caspase-3 activation [15] 1.67% | outcome [16] | outcome [17] | outcome [18] | outcome [19]

Nc1ccc(Cl)cc1[N+](=O)[O-]
inactive: Potency [1] > 92 µM | Potency [2] > 92 µM | Potency [3] > 92 µM | Potency [4] > 92 µM | Potency [5] > 92 µM | outcome [6] | activity change, negative = cytotoxicity [7] -24.6% | Potency [8] | Potency [9] | Potency [10] | Potency [11] | Potency [12] | Potency [13] | Potency [14] | caspase-3 activation [15] -0.00309% | outcome [16] | outcome [17] | outcome [18] | outcome [19]

O=[N+]([O-])c1ccccc1CCO
inactive: Potency [1] > 92 µM | Potency [2] > 92 µM | Potency [4] > 92 µM | Potency [5] > 92 µM | outcome [6] | Potency [8] | Potency [9] | Potency [10] | Potency [11] | Potency [12] | Potency [13] | Potency [14] | caspase-3 activation [15] 0.961% | outcome [16] | outcome [17] | outcome [18] | outcome [19]

COC(=O)CCCC(=O)OC
inactive: Potency [1] > 92 µM | Potency [2] > 92 µM | Potency [3] > 92 µM | Potency [4] > 92 µM | Potency [5] > 92 µM | outcome [6] | Potency [8] | Potency [9] | Potency [10] | Potency [11] | Potency [12] | Potency [13] | caspase-3 activation [15] 0.321% | outcome [16] | outcome [17] | outcome [18] | outcome [19]

BrC(Br)C(Br)Br
inactive: Potency [1] > 92 µM | Potency [2] > 92 µM | Potency [3] > 92 µM | Potency [4] > 92 µM | Potency [5] > 92 µM | outcome [6] | Potency [8] | Potency [9] | Potency [10] | Potency [11] | Potency [12] | Potency [14] | caspase-3 activation [15] 0.993% | outcome [16] | outcome [17] | outcome [18] | outcome [19]

Cc1ccccc1C(=O)O
inactive: Potency [1] > 92 µM | Potency [2] > 92 µM | Potency [3] > 92 µM | Potency [4] > 92 µM | Potency [5] > 92 µM | outcome [6] | activity change, negative = cytotoxicity [7] -16.3% | Potency [8] | Potency [9] | Potency [10] | Potency [11] | Potency [12] | Potency [14] | caspase-3 activation [15] -1.34% | outcome [16] | outcome [17] | outcome [19]

CCNc1ccccc1
inactive: Potency [1] > 92 µM | Potency [2] > 92 µM | Potency [3] > 92 µM | Potency [4] > 92 µM | Potency [5] > 92 µM | outcome [6] | activity change, negative = cytotoxicity [7] 2.42% | Potency [8] | Potency [9] | Potency [10] | Potency [11] | Potency [12] | Potency [13] | Potency [14] | caspase-3 activation [15] 0.137% | outcome [16] | outcome [17] | outcome [18] | outcome [19]

c1ccsc1
inactive: Potency [1] > 92 µM | Potency [2] > 92 µM | Potency [3] > 92 µM | Potency [5] > 92 µM | outcome [6] | activity change, negative = cytotoxicity [7] -9.01% | Potency [8] | Potency [9] | Potency [10] | Potency [11] | Potency [12] | Potency [14] | caspase-3 activation [15] 0.61% | outcome [16] | outcome [17] | outcome [18] | outcome [19]

Cc1ccc(Br)cc1
inactive: Potency [1] > 92 µM | Potency [2] > 92 µM | Potency [3] > 92 µM | Potency [4] > 92 µM | Potency [5] > 92 µM | outcome [6] | activity change, negative = cytotoxicity [7] 6.22% | Potency [8] | Potency [10] | Potency [11] | Potency [12] | Potency [13] | Potency [14] | caspase-3 activation [15] 0.635% | outcome [16] | outcome [17] | outcome [18] | outcome [19]

O=Cc1ccc(Cl)cc1
inactive: Potency [1] > 92 µM | Potency [2] > 92 µM | Potency [3] > 92 µM | Potency [4] > 92 µM | Potency [5] > 92 µM | outcome [6] | activity change, negative = cytotoxicity [7] -2.43% | Potency [8] | Potency [9] | Potency [10] | Potency [11] | Potency [12] | Potency [13] | Potency [14] | caspase-3 activation [15] -1.13% | outcome [16] | outcome [18] | outcome [19]
